Reference: PubChem BioAssay (EPA / NIEHS)
Where “and” joins values, the source holds several entries; their conditions need not be identical. Equal entries are not always repeated. Records with an inconclusive call do not appear. Calls of active or inactive are those of the source. How the source made its calls: active means hit-call score of the fitted dose curve at least 0.9, where 1 is the maximum; inconclusive means response in the unintended direction; inactive means score below 0.9.

How the values were obtained:
[1] = biological target: Cellular tumor antigen p53 (Homo sapiens) (UniProt P04637); experiment: TOX21_p53_BLA_p5_ratio: Tox21 HCT-116 p53 Agonism Beta-lactamase Assay, Ratio, Phase 5 (AID 2283599)
Sequence of Cellular tumor antigen p53 (Homo sapiens) (P04637 whole entry, looked up): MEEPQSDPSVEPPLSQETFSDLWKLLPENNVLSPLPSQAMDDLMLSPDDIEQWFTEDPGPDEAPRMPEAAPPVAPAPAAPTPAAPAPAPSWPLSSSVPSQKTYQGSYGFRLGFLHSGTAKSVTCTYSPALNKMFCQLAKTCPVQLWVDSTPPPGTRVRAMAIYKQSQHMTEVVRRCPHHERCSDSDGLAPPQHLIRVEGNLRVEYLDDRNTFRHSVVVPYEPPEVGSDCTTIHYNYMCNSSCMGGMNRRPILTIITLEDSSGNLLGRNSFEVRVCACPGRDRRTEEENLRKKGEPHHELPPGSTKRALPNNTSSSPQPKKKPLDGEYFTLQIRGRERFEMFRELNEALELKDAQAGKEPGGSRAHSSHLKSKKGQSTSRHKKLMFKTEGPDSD
Procedure, shortened: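 Beta-lactamase reporter ratio (blue 460 nm over green 530 nm, 405 nm excitation) after 2 h CCF4-AM loading, in HCT-116 cells exposed 16 h at 37 C to compounds pinned at 217-fold dilution. Increases relative to DMSO baseline scored.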

[2] = TOX21_p53_BLA_p5_viability: Viability Assessment in the Tox21 HCT-116 p53 Agonism Beta-lactamase Assay, Phase 5 (AID 2283600)
Procedure, shortened: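 Decreased CellTiter-Glo luminescence denotes lost viability. Exposure: 16 h at 37C, 5% CO2, with compounds from DMSO stocks diluted 217-fold in wells of 4000 cells.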

[3] = biological target: Cellular tumor antigen p53 (Homo sapiens) (UniProt P04637); experiment: TOX21_p53_BLA_p4_ratio: Tox21 HCT-116 p53 Agonism Beta-lactamase Assay, Ratio, Phase 4 (AID 2283601)
Procedure, shortened: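 Signal is the blue/green (460nm/530nm) ratio of cleaved versus uncleaved CCF4-AM substrate, read after 2 h substrate loading. Cells were HCT116 carrying the p53-responsive beta-lactamase reporter, dosed 16 h at 37C, 5% CO2; CellTiter-Glo measured in parallel.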

[4] = Tanguay_ZF_120hpf_YSE_legacy: (Legacy) Oregon State University Tanguay Lab 120 Hour Post-fertilization zebrafish Assay for Yolk Sac Edema (AID 2283634);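 on AC50: actives raise the incidence of yolk sac edema above the DMSO baseline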
Procedure, shortened: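 Dechorionated Tropical 5D wild-type zebrafish embryos were exposed statically, one per well, from 6 to 120 hpf at 28C in 0.64% DMSO. Yolk sac edema was scored present/absent by brightfield at 120 hpf, and dead embryos were excluded.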

[5] = Tanguay_ZF_120hpf_AXIS_legacy: (Legacy) Oregon State University Tanguay Lab 120 Hour Post-fertilization zebrafish Assay for Body Axis Malformation (AID 2283635);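 on AC50: potency for an increased fraction of larvae scored with body axis malformation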
Procedure, shortened: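 Dechorionated wild-type Tropical 5D zebrafish embryos, one per well, statically exposed from 6 hpf to 120 hpf at 28C in 0.64% DMSO final. Body axis malformation scored present/absent by brightfield microscopy at 120 hpf; dead embryos excluded.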

[6] = Tanguay_ZF_120hpf_EYE_legacy: (Legacy) Oregon State University Tanguay Lab 120 Hour Post-fertilization zebrafish Assay for Eye Malformation (AID 2283636);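 further: binary presence or absence of eye malformation scored by brightfield in 120 hpf larvae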
Procedure, shortened: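 Binary brightfield scoring of eye defects at 120 hpf after static exposure from 6 hpf of single pronase-dechorionated wild-type embryos (28C, 0.64% DMSO). Non-mortality endpoints omitted where embryos died; fit vs DMSO.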

[7] = Tanguay_ZF_120hpf_SNOU_legacy: (Legacy) Oregon State University Tanguay Lab 120 Hour Post-fertilization zebrafish Assay for Snout Malformation (AID 2283637)
Procedure, shortened: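 Binary snout-malformation call at 120 hpf in wild-type 5D embryos, chorion removed by pronase, under static exposure from 6 hpf at 28C (0.64% DMSO). Embryos dying by 24 or 120 hpf excluded.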

[8] = Tanguay_ZF_120hpf_JAW_legacy: (Legacy) Oregon State University Tanguay Lab 120 Hour Post-fertilization zebrafish Assay for Jaw Malformation (AID 2283638);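 on AC50: active means more embryos with jaw malformation than DMSO controls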
Procedure, shortened: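 Dechorionated Tropical 5D wild-type zebrafish embryos, one per well, exposed statically from 6 hpf to 120 hpf at 28C in 0.64% DMSO. Jaw malformation was scored by brightfield microscopy as present or absent. It was not scored in dead embryos.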

[9] = Tanguay_ZF_120hpf_OTIC_legacy: (Legacy) Oregon State University Tanguay Lab 120 Hour Post-fertilization zebrafish Assay for Otic Vesicle Malformation (AID 2283639)
Procedure, shortened: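 Wild-type zebrafish larvae, whole-embryo exposure from early stage to 120 hpf at 28C. Binary brightfield scoring of otic vesicle morphology, fitted in the positive direction against the DMSO baseline.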

[10] = Tanguay_ZF_120hpf_MORT_legacy: (Legacy) Oregon State University Tanguay Lab 120 Hour Post-fertilization zebrafish Assay for Mortality (AID 2283633)
Procedure, shortened: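 Dechorionated Tropical 5D wild-type zebrafish embryos, one per well from 6 hpf, static exposure in 0.64% DMSO at 28C until 120 hpf. Mortality scored as binary by brightfield microscopy at 24 and 120 hpf.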

Nc1ccccc1N
outcome [1]: inactive | outcome [2]: inactive | outcome [3]: inactive | AC50 [4]: 46.3 µM (active) | outcome [5]: inactive | outcome [6]: inactive | outcome [7]: inactive | AC50 [8]: 49.4 µM (active) | outcome [9]: inactive

Cc1ccc(Cl)cc1
outcome [1]: inactive | outcome [2]: inactive | outcome [3]: inactive | outcome [4]: inactive | outcome [5]: inactive | outcome [6]: inactive | outcome [7]: inactive | outcome [8]: inactive | outcome [9]: inactive

NC(=O)Cn1c(=O)cc(CCN2CCN(c3nccc4sccc34)CC2)c2ccc(F)cc21
outcome [4]: inactive | outcome [5]: inactive | outcome [6]: inactive | outcome [7]: inactive | outcome [8]: inactive | outcome [9]: inactive

CCCCc1ccc2c(n1)[C@@H](c1ccc(OC)cc1C[C@H](C)C(=O)O)[C@H](C(=O)O)[C@H]2c1ccc2c(c1)OCO2
outcome [1]: inactive | outcome [10]: inactive | outcome [4]: inactive | outcome [5]: inactive | outcome [6]: inactive | outcome [7]: inactive | outcome [8]: inactive

CN1CCN(Cc2cc(-c3ccc4[nH]c(=O)oc4c3)co2)[C@@H](c2ccc(F)cc2)C1
outcome [4]: inactive | outcome [5]: inactive | outcome [6]: inactive | AC50 [7]: 25.6 µM (active) | AC50 [8]: 25.7 µM (active) | outcome [9]: inactive

Oc1ccc2c(c1)OC[C@@H](N1CCC(O)(c3ccc(F)cc3)CC1)[C@H]2O
outcome [1]: inactive | outcome [10]: inactive | outcome [4]: inactive | outcome [6]: inactive | outcome [7]: inactive | outcome [8]: inactive | outcome [9]: inactive

CCCCCCCCCCCCCCCCCC(=O)O
outcome [10]: inactive | outcome [4]: inactive | outcome [5]: inactive | outcome [6]: inactive | outcome [7]: inactive | outcome [8]: inactive | outcome [9]: inactive

NCCO
outcome [1]: inactive | outcome [3]: inactive | outcome [4]: inactive | outcome [5]: inactive | outcome [6]: inactive | outcome [7]: inactive | outcome [8]: inactive

COc1ccc(C)cc1N
outcome [1]: inactive | outcome [3]: inactive | outcome [10]: inactive | outcome [4]: inactive | outcome [5]: inactive | outcome [7]: inactive | outcome [8]: inactive | outcome [9]: inactive

COc1cccc2c1C(=O)c1c(O)c3c(c(O)c1C2=O)C[C@@](O)(C(=O)CO)C[C@@H]3O[C@H]1C[C@H](N)[C@H](O)[C@H](C)O1
AC50 [1]: 238 nM (active) and 422 nM (active) | AC50 [3]: 211 nM (active) and 437 nM (active)

CC1(C)NC(=O)NC1=O
outcome [1]: inactive | outcome [3]: inactive | outcome [4]: inactive | outcome [6]: inactive | outcome [8]: inactive | outcome [9]: inactive

FC(F)(F)C(F)(F)C(F)(F)C(F)(F)C(F)(F)C(F)(F)CCI
outcome [1]: inactive | outcome [10]: inactive | outcome [4]: inactive | outcome [5]: inactive | outcome [6]: inactive | outcome [7]: inactive | outcome [8]: inactive

Cc1cccc(Nc2cc(Cl)nc(SCC(=O)O)n2)c1C
outcome [1]: inactive | outcome [3]: inactive | outcome [10]: inactive | outcome [4]: inactive | outcome [6]: inactive | outcome [7]: inactive | outcome [8]: inactive | outcome [9]: inactive

CCCCCCC(=O)OCC
outcome [3]: inactive | outcome [5]: inactive | outcome [6]: inactive | outcome [7]: inactive | outcome [9]: inactive

CC(CO)OC(C)CO (stereo not given) (tested in a mixture with another compound)
outcome [10]: inactive | outcome [4]: inactive | outcome [5]: inactive | outcome [6]: inactive | outcome [7]: inactive | outcome [9]: inactive

CCCCCC(=O)O
outcome [1]: inactive | outcome [3]: inactive | outcome [10]: inactive | outcome [4]: inactive | outcome [5]: inactive | outcome [6]: inactive | outcome [7]: inactive | outcome [8]: inactive | outcome [9]: inactive

Cc1ccc(C)c(O)c1C
outcome [1]: inactive | outcome [3]: inactive | outcome [4]: inactive | outcome [5]: inactive | outcome [6]: inactive | outcome [7]: inactive | outcome [8]: inactive

C[Si]1(C)O[Si](C)(C)O[Si](C)(C)O[Si](C)(C)O1
outcome [1]: inactive | outcome [3]: inactive | outcome [10]: inactive | outcome [4]: inactive | outcome [5]: inactive | outcome [6]: inactive | outcome [7]: inactive | outcome [8]: inactive | outcome [9]: inactive

Cc1cc(NC(=O)C(=O)O)cc(C)c1Oc1ccc(O)c2c1CCC2
outcome [1]: inactive | outcome [3]: inactive | AC50 [4]: 0.0678 µM (active) | AC50 [5]: 0.526 µM (active) | outcome [6]: inactive | AC50 [7]: 0.0742 µM (active) | AC50 [8]: 0.0689 µM (active) | outcome [9]: inactive

COCCOC[C@H](CC1(C(=O)NC2CCC(C(=O)O)CC2)CCCC1)C(=O)Oc1ccc2c(c1)CCC2 (stereo not given in full)
outcome [1]: inactive | outcome [3]: inactive | outcome [10]: inactive | outcome [4]: inactive | outcome [5]: inactive | outcome [6]: inactive | outcome [7]: inactive | outcome [8]: inactive | outcome [9]: inactive

CCCCCCCCCCCCCCCC
outcome [4]: inactive | outcome [5]: inactive | outcome [6]: inactive | outcome [7]: inactive | outcome [8]: inactive | outcome [9]: inactive

CCCCCCCC=O
outcome [2]: inactive | outcome [3]: inactive | outcome [10]: inactive | outcome [4]: inactive | outcome [5]: inactive | outcome [6]: inactive | outcome [7]: inactive | outcome [8]: inactive | outcome [9]: inactive

COc1cc(S(=O)(=O)O)c(C)cc1N=Nc1c(O)ccc2cc(S(=O)(=O)O)ccc12
outcome [1]: inactive | outcome [3]: inactive | outcome [10]: inactive | outcome [4]: inactive | outcome [5]: inactive | outcome [6]: inactive | outcome [7]: inactive | outcome [8]: inactive | outcome [9]: inactive

CC(=O)OCCOCCOCCOC(C)=O
outcome [1]: inactive | outcome [3]: inactive | outcome [10]: inactive | outcome [4]: inactive | outcome [5]: inactive | outcome [6]: inactive | outcome [7]: inactive | outcome [8]: inactive | outcome [9]: inactive

CCCCOC(=O)CCCCCCCCC(=O)OCCCC
outcome [3]: inactive | outcome [4]: inactive | outcome [6]: inactive | outcome [7]: inactive | outcome [8]: inactive | outcome [9]: inactive

CCCCCCCCCCC
outcome [3]: inactive | outcome [10]: inactive | outcome [4]: inactive | outcome [5]: inactive | outcome [6]: inactive | outcome [7]: inactive | outcome [8]: inactive | outcome [9]: inactive

CC(=O)C(C)=CC1C(C)=CCCC1(C)C (stereo not given)
outcome [1]: inactive | outcome [2]: inactive | outcome [10]: inactive | outcome [5]: inactive | outcome [6]: inactive | outcome [7]: inactive | outcome [9]: inactive

Cc1cccc([N+](=O)[O-])c1C
outcome [1]: inactive | outcome [2]: inactive | outcome [10]: inactive | outcome [4]: inactive | outcome [5]: inactive | outcome [6]: inactive | outcome [7]: inactive | outcome [8]: inactive | outcome [9]: inactive

C[C@]12C=CC(=O)C=C1CC[C@@H]1[C@@H]2C(=O)C[C@@]2(C)[C@H]1CC[C@]2(O)C(=O)CO
outcome [1]: inactive | outcome [2]: inactive | outcome [10]: inactive | outcome [4]: inactive | outcome [6]: inactive | outcome [7]: inactive | outcome [8]: inactive | outcome [9]: inactive

NCC1(Cc2noc(=O)[nH]2)CCCCC1
outcome [1]: inactive | outcome [3]: inactive | outcome [10]: inactive | outcome [4]: inactive | outcome [5]: inactive | outcome [6]: inactive | outcome [7]: inactive | outcome [8]: inactive

Cc1nc(C)nc(N2C[C@@H](C)N(c3ccnc([C@@H](C)O)n3)[C@@H](C)C2)n1
outcome [2]: inactive | outcome [10]: inactive | outcome [4]: inactive | outcome [5]: inactive | outcome [6]: inactive | outcome [7]: inactive | outcome [8]: inactive | outcome [9]: inactive

CCCCN(CCCC)CCCC
outcome [1]: inactive | outcome [4]: inactive | outcome [5]: inactive | outcome [7]: inactive | outcome [8]: inactive | outcome [9]: inactive
